# Several values for one entry are separate records, joined by “and”; a condition that tells them apart may be missing. Equal values may be shown once. Records with an inconclusive call do not appear. Activity calls are given as the source filed them. Unless noted, cut-off not given; nearly all actives show AC50 up to about 26 µM.
# What was measured:
# [1] = growth inhibition of DIPG glioma cells, dose response, cell-based, SU-DIPG-XVII, MIPE5.0, CellTiter-Glo, qHTS (AID 1347060); settings: SU-DIPG-XVII viability, CellTiter-Glo ATP luminescence;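 on AC50: cells exposed to compound for 48 hours before viability readout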
# [2] = growth inhibition of DIPG glioma cells, dose response, cell-based, JHH-DIPG-1, MIPE4.0, CellTiter-Glo, qHTS (AID 1347062; cut-off not given, nearly all actives have AC50 up to about 27 µM;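 on AC50: cells exposed to compound for two days before readout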); settings: JHH-DIPG-1 viability, CellTiter-Glo ATP luminescence
# [3] = growth inhibition of DIPG glioma cells, dose response, cell-based, SU-DIPG-XIII, MIPE5.0, CellTiter-Glo, qHTS (AID 1347064; cut-off not given, nearly all actives have AC50 up to about 23 µM;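 on AC50: cells exposed to compound for 48 hours before the viability read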); settings: SU-DIPG-XIII viability, CellTiter-Glo ATP luminescence
# [4] = viability loss in pontine glioma line – cell-based, SU-DIPG-XXV, MIPE5.0, CellTiter-Glo, qHTS, dose response (AID 1347065); settings: CellTiter-Glo ATP luminescence;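 further: cells exposed to compound for 48 hours before ATP readout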
# [5] = SU-DIPG-VI glioma cell viability, MIPE4.0 library, CellTiter-Glo luminescence, qHTS (AID 1347066; cut-off not given, nearly all actives have AC50 up to about 30 µM;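 further: cells exposed to compound for 48 hours before readout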); settings: CellTiter-Glo ATP luminescence
# [6] = JHH-DIPG-1 glioma cell viability, MIPE5.0 library, CellTiter-Glo luminescence, qHTS (AID 1347067); settings: JHH-DIPG-1 glioma viability, CellTiter-Glo ATP luminescence;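 further: cells exposed to compound for 48 hours before readout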
# [7] = SU-DIPG-XXV glioma cell viability, MIPE5.0 library, qHTS (AID 1347068; cut-off not given, nearly all actives have IC50 up to about 30 µM;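 on IC50: cells exposed to compound for 48 hours before viability readout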)
# [8] = sensitizers of A549 cells to miR-34 induction, primary screen, imaging, A549 dox-inducible miR-34, nuclei and caspase counts (AID 1347080;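 active means compounds whose cell count with miR-34 switched on is under 0.7 times the count with it off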); settings: A549 miR-34 inducible, Hoechst nuclei count, 48 h
# [9] = modifiers of HSF1 nuclear foci, imaging, Selleck Cancer Library (AID 1347162; in the data active means plate-normalised HSF1 focus index below about 0.46); settings: human cells, at 10 µM; SSMD: measured here: HSF1 foci SSMD mean; cell count: measured here: cell number; plate-normalised HSF1 focus index: stronger effect = lower value
# [10] = survival rescue of mitochondrial mutant cells in low glucose, primary screen, MELAS cybrids, Rieske KO mouse fibroblasts, CellTiter-Glo (AID 1508586;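 active means mean z-score across replicates of 1.96 or higher in either the MELAS or the Rieske mutant cell line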;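 further: z relative to plate mean and SD of compound and empty wells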)
# [11] = liver-stage malaria parasite growth inhibition, primary screen, cell-based, HepG2, luciferase luminescence, HepG2 viability (AID 624349; in the data active means parasite load remaining mostly below about 12%, no sharp cut-off; inactive means mostly above about 10%;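 further: 100% = mean of DMSO negative control wells on the same plate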); settings: P. berghei liver stage in HepG2, luciferase luminescence, concentration not given here; parasite load remaining: stronger effect = lower value; viability: measured here: HepG2 viability without parasites
# [12] = growth inhibition of DIPG glioma cells, dose response, cell-based, SU-DIPG-IV, MIPE4.0, CellTiter-Glo, qHTS (AID 1347063; cut-off not given, nearly all actives have AC50 up to about 30 µM;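 further: compound exposure lasted 48 hours before the viability readout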); settings: SU-DIPG-IV viability, CellTiter-Glo ATP luminescence
# [13] = Cy5 fluorescence interference with SSB-bound oligo, artefact control for HCV NS3 helicase inhibitor project, biochemical, NIH Clinical Collection, E. coli SSB (AID 743268; call rule not given here)
# [14] = tested on: Hepatitis C virus NS3 helicase; assay: HCV NS3 helicase inhibitors, primary screen, biochemical, fluorescence polarization, NIH Clinical Collection (AID 743270; call rule not given here); settings: NS3 helicase binding to Cy5-dT15 DNA, stronger effect = higher value, concentration not given here
# [15] = molecular target: Single-stranded DNA-binding protein (Escherichia coli (strain K12)) (UniProt P0AGE0); assay: E. coli SSB displacement from DNA, counter-screen for HCV NS3 helicase inhibitor project, biochemical, fluorescence polarization, NIH Clinical Collection (AID 743271; in the data active means inhibition above about 28%); settings: stronger effect = higher value, concentration not given here
# [16] = fluorescence interference in NS3h assay format, artefact control for HCV NS3 helicase inhibitor project, biochemical, NIH Clinical Collection (AID 743272; call rule not given here;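 further: HCV NS3 helicase with a Cy5 labelled single stranded DNA probe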); settings: fluorescence interference counterscreen, stronger effect = lower value
# [17] = viability rescue of complex I mutant cybrids, primary screen, cell-based, galactose medium, ATP luminescence (AID 1645843;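 active means z-score of at least 1.8 in each of two replicates, scored against plate mean and spread of sample wells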;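 further: positive z means more ATP and so rescue of galactose-driven cybrid death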); settings: complex I mutant cybrid cells, 72 h, stronger effect = higher value
# [18] = growth inhibition of DIPG glioma cells, dose response, cell-based, SU-DIPG-XIII, MIPE4.0, CellTiter-Glo, qHTS (AID 1347061; cut-off not given, nearly all actives have AC50 up to about 37 µM;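 further: cells exposed to compound for 48 hours before readout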); settings: SU-DIPG-XIII viability, CellTiter-Glo ATP luminescence
# [19] = measured here: relative caspase fold change +Dox/-Dox
# [20] = measured here: total cells with miR-34 induction, stronger effect = lower value
# [21] = measured here: total cells without miR-34 induction
# [22] = MELAS cybrid survival, CellTiter-Glo 48 h, stronger effect = higher value
# [23] = Rieske KO mouse fibroblast survival, CellTiter-Glo 72 h
# [24] = stronger effect = lower value, cell number ratio, induced over uninduced
smiles,measurement,setting,value
CC(=O)Nc1ccc(OC[C@](C)(O)C(=O)Nc2ccc([N+](=O)[O-])c(C(F)(F)F)c2)cc1,outcome,[1],inactive
same,outcome,[2],inactive
same,outcome,[3],inactive
same,outcome,[4],inactive
same,outcome,[5],inactive
same,outcome,[6],inactive
same,outcome,[7],inactive
same,fold change,[8]; stronger effect = lower value,0.963 (inactive)
same,fold change,[8]; [19],0.857
same,cell count,[8]; [20],7800
same,cell count,[8]; [21],8100
same,SSMD,[9],0.174
same,cell count,[9],7020
same,plate-normalised HSF1 focus index,[9],1.01 (inactive)
same,z-score,[10]; [22],-0.592 (inactive)
same,z-score,[10]; [23],0.733
O=C(CBr)N1CC([N+](=O)[O-])([N+](=O)[O-])C1,outcome,[1],inactive
same,outcome,[4],inactive
same,outcome,[7],inactive
CC(C)(C)c1cc(C=C(C#N)C#N)cc(Br)c1O,parasite load remaining,[11],43.4% (inactive)
same,viability,[11],165%
same,AC50,[1],20.9 µM (active)
same,AC50,[3],18.6 µM (active)
same,AC50,[4],23.5 µM (active)
same,AC50,[6],18.6 µM (active)
same,outcome,[7],inactive
same,fold change,[8]; stronger effect = lower value,0.886 (inactive)
same,fold change,[8]; [19],1.14
same,cell count,[8]; [20],7700
same,cell count,[8]; [21],8690
same,z-score,[10]; [22],-0.608 (inactive)
same,z-score,[10]; [23],-0.108
CC1=C2C[C@H]3[C@@H](CC=C4C[C@@H](O)CC[C@@]43C)[C@@H]2CC[C@]12O[C@@H]1C[C@H](C)CN[C@H]1[C@H]2C,outcome,[1],inactive
same,outcome,[2],inactive
same,outcome,[12],inactive
same,outcome,[3],inactive
same,outcome,[4],inactive
same,outcome,[5],inactive
same,outcome,[6],inactive
same,outcome,[7],inactive
same,fold change,[8]; stronger effect = lower value,0.912 (inactive)
same,fold change,[8]; [19],0.801
same,cell count,[8]; [20],4470
same,cell count,[8]; [21],4900
same,SSMD,[9],2.32
same,cell count,[9],7300
same,plate-normalised HSF1 focus index,[9],1.08 (inactive)
CC(=O)OC[C@H]1O[C@@H]([S-])[C@H](OC(C)=O)[C@@H](OC(C)=O)[C@@H]1OC(C)=O.CC[PH+](CC)CC.[Au],AC50,[1],1.05 µM (active)
same,AC50,[3],1.66 µM (active)
same,AC50,[4],1.18 µM (active)
same,AC50,[6],1.32 µM (active)
same,IC50,[7],2.63 µM (active)
C=C(C)[C@@H]1CCC(C)=C[C@H]1c1c(O)cc(CCCCC)cc1O,AC50,[1],26.3 µM (active)
same,AC50,[3],23.5 µM (active)
same,AC50,[6],23.5 µM (active)
Cn1c(CCCCCCC(=O)NO)nc2cc(N(CCCl)CCCl)ccc21,AC50,[1],9.34 µM (active)
same,AC50,[6],9.34 µM (active)
same,outcome,[7],inactive
C[C@]12Cc3cn[nH]c3C[C@@H]1CC[C@@H]1[C@@H]2CC[C@@]2(C)[C@H]1CC[C@]2(C)O,parasite load remaining,[11],50.6% (inactive) and 13.2% (inactive)
same,viability,[11],69.5% and 91.5%
same,fluorescence ratio,[13],0.94 (inactive)
same,inhibition,[14],-1.97% (inactive)
same,inhibition,[15],-2.76% (inactive)
same,fluorescence ratio,[16],0.96 (inactive)
same,outcome,[1],inactive
same,outcome,[12],inactive
same,outcome,[3],inactive
same,outcome,[4],inactive
same,outcome,[5],inactive
same,outcome,[6],inactive
same,outcome,[7],inactive
same,fold change,[8]; stronger effect = lower value,0.887 (inactive)
same,fold change,[8]; [19],2.02
same,cell count,[8]; [20],8690
same,cell count,[8]; [21],9800
same,z-score,[10]; [22],0.697 (inactive) and -0.417 (inactive)
same,z-score,[10]; [23],-0.0861 and -1.23
same,z-score,[17],-0.265 (inactive)
Cn1c(/C=C/CO)c(CO)c2c1C(=O)C=C(N1CC1)C2=O,outcome,[1],inactive
same,outcome,[4],inactive
same,outcome,[7],inactive
CCOc1ccccc1-n1c(C(C)N2CCN(C(=O)COc3ccc(Cl)cc3)CC2)nc2ccccc2c1=O (configuration not stated),AC50,[1],16.6 µM (active)
same,AC50,[4],18.6 µM (active)
same,IC50,[7],18.6 µM (active)
same,fold change,[8]; [24],0.777 (inactive)
same,fold change,[8]; [19],0.61
same,cell count,[8]; [20],5130
same,cell count,[8]; [21],6610
same,z-score,[10]; [22],1.76 (inactive)
same,z-score,[10]; [23],1.03
CN[C@@H]1C[C@H]2O[C@@](C)([C@@H]1OC)n1c3ccccc3c3c4c(c5c6ccccc6n2c5c31)C(=O)NC4,AC50,[1],0.118 µM (active)
same,AC50,[3],0.263 µM (active)
same,AC50,[4],0.209 µM (active)
same,AC50,[6],0.209 µM (active)
same,IC50,[7],0.833 µM (active)
same,fold change,[8]; [24],1.19 (inactive)
same,fold change,[8]; [19],0.478
same,cell count,[8]; [20],874
same,cell count,[8]; [21],732
C[C@@H]1CC[C@@]2(OC1)O[C@H]1C[C@H]3[C@@H]4CC=C5C[C@@H](O[C@@H]6O[C@H](CO)[C@@H](O[C@@H]7O[C@@H](C)[C@H](O)[C@@H](O)[C@H]7O)[C@H](O)[C@H]6O[C@@H]6O[C@@H](C)[C@H](O)[C@@H](O)[C@H]6O)CC[C@]5(C)[C@H]4CC[C@]3(C)[C@H]1[C@@H]2C,AC50,[1],0.661 µM (active)
same,AC50,[2],2.35 µM (active)
same,AC50,[12],0.833 µM (active)
same,AC50,[3],0.148 µM (active)
same,AC50,[4],0.468 µM (active)
same,AC50,[5],5.26 µM (active)
same,AC50,[6],0.742 µM (active)
same,IC50,[7],3.72 µM (active)
COc1cc(C)[nH]c(=O)c1CNC(=O)c1c(C)n([C@H](C)C2CCOCC2)c2ccccc12,outcome,[1],inactive
same,outcome,[3],inactive
same,outcome,[4],inactive
same,outcome,[6],inactive
O=C(NCCCNc1nc(Nc2ccc(N3CCOCC3)cc2)ncc1C1CC1)C1CCC1,AC50,[1],20.9 µM (active)
same,AC50,[4],16.6 µM (active)
same,AC50,[6],14.8 µM (active)
COC(=O)[C@@]12OC[C@]34[C@H]([C@@H](O)[C@@H]1O)[C@@]1(C)CC(=O)C(O)=C(C)[C@@H]1C[C@H]3OC(=O)[C@H](OC(=O)/C=C(\C)C(C)C)[C@@H]24,AC50,[1],0.0295 µM (active)
same,AC50,[3],0.059 µM (active)
same,AC50,[4],0.0105 µM (active)
same,AC50,[6],0.0525 µM (active)
same,IC50,[7],5.9 µM (active)
COc1ccc2c(c1)CN(C)CC2c1ccc(Cl)c(Cl)c1 (configuration not stated),outcome,[18],inactive
C/C1=C/C[C@@H](/C(C)=C/c2csc(C)n2)OC(=O)C[C@H](O)C(C)(C)C(=O)[C@H](C)[C@@H](O)[C@@H](C)CCC1,AC50,[1],0.00296 µM (active)
same,AC50,[4],0.00417 µM (active)
CC1(C)CC[C@]2(NC(=O)C(C)(F)F)CC[C@]3(C)[C@H](C(=O)C=C4[C@@]5(C)C=C(C#N)C(=O)C(C)(C)[C@@H]5CC[C@]43C)[C@@H]2C1,AC50,[1],7.42 µM (active)
same,AC50,[3],10.5 µM (active)
same,AC50,[4],9.34 µM (active)
same,AC50,[6],7.42 µM (active)
same,IC50,[7],11.8 µM (active)

# — PubChem BioAssay
